Experimental data: the supplement of paper PMC11732987, “Enantioselective OTUD7B fragment discovery through chemoproteomics screening and high-throughput optimisation” (Communications Chemistry, 2025)

Each molecule was assayed against EIF3H (UniProt O15372) (assay: log2 ratio of Biotin-Ahx-Ub-VS probe labelling (fragment/DMSO); higher = less target engagement (more negative = stronger competition), active = hit call of the paper (q ≤ 0.05, log2 ratio ≤ -1)). Details: compound concentration: 200 uM; treatment time: 3 h.
Method in brief: (§1)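 Using Biotin-Ahx-Ub-VS at 0.5 µM final for 1 h, DUBs were labelled in HEK293T lysate (495 µg per sample) that had first been treated in triplicate with fragment at 200 µM or vehicle for 3 h. NeutrAvidin enrichment, LysC and trypsin digestion and diaPASEF LC-MS/MS followed. Spectronaut label-free quantities were global-median-normalised. Values are average log2 fragment/vehicle ratios by unpaired t-test, using proteins with ≥2 unique peptides.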

Chain of EIF3H (O15372 whole entry, the tested form may be a part): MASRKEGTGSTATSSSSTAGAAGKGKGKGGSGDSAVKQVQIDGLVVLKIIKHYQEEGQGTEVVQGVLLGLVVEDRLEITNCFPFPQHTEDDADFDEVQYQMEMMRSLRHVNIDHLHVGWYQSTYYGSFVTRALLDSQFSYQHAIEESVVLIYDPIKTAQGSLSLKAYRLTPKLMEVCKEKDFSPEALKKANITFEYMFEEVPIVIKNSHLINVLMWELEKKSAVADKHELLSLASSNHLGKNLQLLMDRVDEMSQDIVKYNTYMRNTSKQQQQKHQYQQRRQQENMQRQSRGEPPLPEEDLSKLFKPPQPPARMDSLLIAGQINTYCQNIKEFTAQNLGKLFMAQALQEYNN

log2 ratio of Biotin-Ahx-Ub-VS probe labelling, inactive:
Cc1cccc(N(CCC#N)C(=O)CCl)c1C 0.111
O=C(CCl)NCC(=O)N1CCCC1 0.0708
Cl.O=C(CCl)NC1(c2ncccn2)CCC1 0.137
Cc1ccccc1OCC(=O)N1CCN(C(=O)CCl)CC1 0.19
O=C(CCl)N1CCOC2(CCC2)CC1 0.0846
O=C(CCl)N1CCOC(CCc2ccccc2)C1 (centres undefined) 0.0677
CCC(NC(=O)CCl)c1ccc(Cl)cc1 (centres undefined) -0.0528
COc1cc(Cl)c(C)cc1NC(=O)CCl -0.06
O=C(CCl)NCc1cccc(F)c1 0.138
O=C(CCl)NCc1cccc(N2CCCC2=O)c1 0.112
Cl.O=C(CCl)NCc1cc2c(nc1O)CCCC2 0.0749
COc1ccc(CN(C)C(=O)CCl)cc1 0.0709
CC1CCc2onc(CNC(=O)CCl)c2C1 (centres undefined) -0.00651
N#Cc1ccccc1N1CCN(C(=O)CCl)CC1 -0.0881
Cl.O=C(CCl)N1CCc2ncncc2C1 -0.29
Cc1cc(Cl)ccc1NC(=O)CCl 0.0385
Cc1ccc(CC(NC(=O)CCl)c2ccccn2)cc1.Cl (centres undefined) 0.165
O=C(CCl)N1CCC(C(=O)N2CCCC2)CC1 -0.0247
CCc1c[nH]c(CNC(=O)CCl)n1.Cl 0.281
O=C(CCl)NC(Cn1ccccc1=O)c1ccccc1 (centres undefined) -0.0521
Cc1nnc(C(NC(=O)CCl)c2ccccc2)n1C (centres undefined) 0.24
Cc1cccc2nc(CCNC(=O)CCl)cn12.Cl -0.726
Cc1cccnc1NC(=O)C1CCN(C(=O)CCl)CC1.Cl 0.146
COc1cccc(CN(C)C(=O)CCl)c1 -0.0896
Cl.O=C(CCl)NCCN1CCc2ccccc21 0.469
O=C(CCl)N1CCC(c2nc3ccccc3o2)CC1 0.264
O=C(CCl)NC1CCC(C(F)(F)F)CC1 (centres undefined) -0.225
Cc1nc(CNC(=O)CCl)c2ccccn12.Cl 0.233
O=C(CCl)NC1CCS(=O)(=O)c2ccccc21 (centres undefined) -0.0327
O=C(CCl)N1CCC(=C(F)CO)C1 -0.169
O=C(CCl)Nc1cccc2ncccc12 -0.273
O=C(CCl)Nc1cccc(C(=O)N2CCSCC2)c1 0.0708

Each molecule was assayed against T1, FAM105A (UniProt Q9NUU6) in the same assay as above. Details: compound concentration: 200 uM; treatment time: 3 h.
T1 sequence (whole entry): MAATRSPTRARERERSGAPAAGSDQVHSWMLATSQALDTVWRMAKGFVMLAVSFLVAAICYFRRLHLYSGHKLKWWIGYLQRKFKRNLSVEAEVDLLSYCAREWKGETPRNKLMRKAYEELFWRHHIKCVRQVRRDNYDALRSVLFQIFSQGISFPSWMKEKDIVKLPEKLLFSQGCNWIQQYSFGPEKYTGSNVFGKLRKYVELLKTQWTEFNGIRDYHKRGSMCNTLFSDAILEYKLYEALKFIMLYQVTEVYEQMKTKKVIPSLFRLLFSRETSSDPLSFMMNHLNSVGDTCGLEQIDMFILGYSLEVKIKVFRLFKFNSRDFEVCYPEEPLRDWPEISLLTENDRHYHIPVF
Method in brief: as §1

log2 ratio of Biotin-Ahx-Ub-VS probe labelling, inactive:
Cc1cccc(N(CCC#N)C(=O)CCl)c1C -0.0506
O=C(CCl)NCC(=O)N1CCCC1 -0.573
Cl.O=C(CCl)NC1(c2ncccn2)CCC1 -0.242
Cc1ccccc1OCC(=O)N1CCN(C(=O)CCl)CC1 0.252
O=C(CCl)N1CCOC2(CCC2)CC1 -0.0165
O=C(CCl)N1CCOC(CCc2ccccc2)C1 (centres undefined) -0.23
CCC(NC(=O)CCl)c1ccc(Cl)cc1 (centres undefined) 0.315
COc1cc(Cl)c(C)cc1NC(=O)CCl 0.159
O=C(CCl)NCc1cccc(F)c1 0.303
O=C(CCl)NCc1cccc(N2CCCC2=O)c1 -0.0389
Cl.O=C(CCl)NCc1cc2c(nc1O)CCCC2 0.13
COc1ccc(CN(C)C(=O)CCl)cc1 0.32
CC1CCc2onc(CNC(=O)CCl)c2C1 (centres undefined) 0.123
N#Cc1ccccc1N1CCN(C(=O)CCl)CC1 0.162
Cl.O=C(CCl)N1CCc2ncncc2C1 0.0971
Cc1cc(Cl)ccc1NC(=O)CCl 0.174
Cc1ccc(CC(NC(=O)CCl)c2ccccn2)cc1.Cl (centres undefined) -0.348
O=C(CCl)N1CCC(C(=O)N2CCCC2)CC1 -0.324
CCc1c[nH]c(CNC(=O)CCl)n1.Cl 0.0309
O=C(CCl)NC(Cn1ccccc1=O)c1ccccc1 (centres undefined) 0.0796
Cc1nnc(C(NC(=O)CCl)c2ccccc2)n1C (centres undefined) 0.549
Cc1cccc2nc(CCNC(=O)CCl)cn12.Cl -0.0367
Cc1cccnc1NC(=O)C1CCN(C(=O)CCl)CC1.Cl -0.0889
COc1cccc(CN(C)C(=O)CCl)c1 -0.419
Cl.O=C(CCl)NCCN1CCc2ccccc21 0.43
O=C(CCl)N1CCC(c2nc3ccccc3o2)CC1 0.258
O=C(CCl)NC1CCC(C(F)(F)F)CC1 (centres undefined) -0.0674
Cc1nc(CNC(=O)CCl)c2ccccn12.Cl -0.142
O=C(CCl)NC1CCS(=O)(=O)c2ccccc21 (centres undefined) -0.0548
O=C(CCl)N1CCC(=C(F)CO)C1 -0.0583
O=C(CCl)Nc1cccc2ncccc12 -0.205
O=C(CCl)Nc1cccc(C(=O)N2CCSCC2)c1 0.0218
